# Source: article PMC5540273 (PLoS ONE, 2017)
# Tested on: DDR1
# Conditions: concentration: 1 μM, replicates: in singlicate; n = 1
# 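Also: KINOMEscan kinase panel screen.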
row,Compound,%Inh [%]
1,COc1cc2c(cc1OC[C@@H](O)CO)ncc1c3ccc(C#N)cc3[nH]c21,0
2,COc1ccc(Nc2ncc(C#N)c(Nc3ccccc3C(N)=O)n2)cc1N1CCN(C)CC1.Cl [GSK1558669],100
3,Cc1cccc(-c2nc(-c3ccc(S(C)(=O)=O)cc3)sc2-c2ccncc2)c1,0
4,COc1cc(Nc2nccc(N3CCC(NC(=O)c4cccc(NC(C)=O)c4)C3)n2)cc(OC)c1OC (stereo not shown) [GSK1379754],0
5,Cc1ccc(NC(=O)c2ccnc(N3CCN(C)CC3)c2)cc1-c1ccc(C(=O)NCC2CC2)cc1 [GW775604],77
6,CSc1ccc(-c2cc3ncnc(SCC(=O)O)c3s2)cc1,0
7,c1ccc(-c2cc(-c3c[nH]nc3-c3ccccn3)ccn2)cc1 [GW576604],0
8,O=C(Nc1n[nH]c2cc(-c3cccc(F)c3)ccc12)C1CC1 [SB-735464],4
9,Cc1c(Cn2c(C)nn3c(=O)cc(N4CCOC(C)C4)nc23)cccc1C(F)(F)F (stereo not shown) [GSK2344444],14
10,Cc1nnc(-c2ccc3ncc(-c4ccc(S(C)=O)cc4)n3c2)o1 (stereo not shown),8
11,CN(C(=O)c1ccc(-c2cc(-c3c[nH]nc3-c3ccccn3)ccn2)cc1)C1CCOCC1 [GW810083],0
12,Fc1ccc(-c2ncn(CCCN3CCOCC3)c2-c2ccccn2)cc1 [SB-211742],0
13,COc1cc2c(cc1OCCN1CCN(C)CC1)ncc1c3ccc(C#N)cc3[nH]c21,0
14,O=C(c1ccc(-c2cc(-c3c[nH]nc3-c3ccccn3)ccn2)cc1)N1CCOCC1 [GW812171],0
15,CC(=O)Nc1ccc(COc2ccc(Nc3ccnc4cc(-c5ccccn5)ccc34)cc2)cc1.Cl [GW440148],29
16,O=C(NOCC1CC1)c1ccc(F)c(F)c1Nc1ccc(I)cc1Cl,0
17,COc1ccc(Nc2nccc(N3CCC(NC(=O)Nc4cc(C)ccc4C)C3)n2)cc1 (stereo not shown) [GSK1379741],23
18,Cc1ccc(C(=O)NCC(N)=O)cc1-n1c(C)cc(OCc2ccc(F)cc2F)c(Br)c1=O,15

row,Compound,%Inh [%]
1,Cl.Nc1ncnc2occ(-c3ccc(NC(=O)Nc4cc(C(F)(F)F)ccc4F)cc3)c12 [SB-707548],100
2,Nc1nc(-c2ccc3c(N)n[nH]c3c2)cc(N2CCCC2)n1 [GSK2227430],7
3,CN(C1=C(c2ccccc2)C(=O)NC1=O)c1ccccc1 [SB-334860],0
4,CN1c2ccc(CNc3ccc(F)cc3)cc2-c2c(cnn2C)S1(=O)=O,4
5,COc1ccc(S(=O)(=O)NC2CCN(c3cc(C)nc(Nc4cccc(C#N)c4)n3)CC2)cc1.O=C(O)C(F)(F)F [GSK1653539],0
6,O=c1cc(N2CCOCC2)nc2n(Cc3cccc(Cl)c3Cl)c(C3CC3)nn12 [GSK2358994],21
7,N#Cc1ccc(-c2cc(-c3c[nH]nc3-c3ccccn3)ccn2)cc1 [GW693028],0
8,O=C(Nc1cccc(-c2nn3ncccc3c2-c2ccnc(Nc3cccc(C(F)(F)F)c3)n2)c1)c1c(F)cccc1F [GSK299495],100
9,CCc1ccnc(/C=C/c2n[nH]c3cc(Sc4ccccc4C(=O)NC)ccc23)c1,0
10,Nc1nccc(-c2c(-c3ccc(F)cc3)ncn2C2CCN(CC(F)(F)F)CC2)n1 [SB-236560],90.8
11,Cc1cn2c(=O)cc(N3CCOCC3)nc2n1Cc1cccc(Cl)c1Cl [GSK2334006],30
12,COc1ccc(COc2cc(-n3cnc4ccccc43)sc2C(N)=O)cc1 [GSK1024304],0
13,Fc1ccc(-c2ncn(CCCN3CCOCC3)c2-c2cccnc2)cc1 [SB-211743],0
14,CN1c2ccc(NCc3ccc(F)cc3)cc2-c2c(cnn2C)S1(=O)=O,0
15,O=C(NCCNc1ccnc(Nc2ccc(F)cc2)n1)c1cc2ccccc2s1 [GSK1379874],0
16,Cc1cccc(-c2nc(Nc3ccc4ncsc4c3)c3ccccc3n2)n1 [GW867588],0
17,NCC(NC(=O)c1cc(-c2cn[nH]c2)c(-c2ccnc3[nH]ccc23)s1)c1ccccc1.O=C(O)C(F)(F)F.O=C(O)C(F)(F)F (stereo not shown) [GSK1325775],0

# Tested on: DDR2
# Conditions: concentration: 1 μM, replicates: in singlicate; n = 1
row,Compound,%Inh [%]
1,COc1cc2c(cc1OC[C@@H](O)CO)ncc1c3ccc(C#N)cc3[nH]c21,0
2,COc1ccc(Nc2ncc(C#N)c(Nc3ccccc3C(N)=O)n2)cc1N1CCN(C)CC1.Cl [GSK1558669],94.2
3,Cc1cccc(-c2nc(-c3ccc(S(C)(=O)=O)cc3)sc2-c2ccncc2)c1,9
4,COc1cc(Nc2nccc(N3CCC(NC(=O)c4cccc(NC(C)=O)c4)C3)n2)cc(OC)c1OC (stereo not shown) [GSK1379754],4
5,Cc1ccc(NC(=O)c2ccnc(N3CCN(C)CC3)c2)cc1-c1ccc(C(=O)NCC2CC2)cc1 [GW775604],59
6,CSc1ccc(-c2cc3ncnc(SCC(=O)O)c3s2)cc1,8
7,c1ccc(-c2cc(-c3c[nH]nc3-c3ccccn3)ccn2)cc1 [GW576604],24
8,O=C(Nc1n[nH]c2cc(-c3cccc(F)c3)ccc12)C1CC1 [SB-735464],8
9,Cc1c(Cn2c(C)nn3c(=O)cc(N4CCOC(C)C4)nc23)cccc1C(F)(F)F (stereo not shown) [GSK2344444],0
10,Cc1nnc(-c2ccc3ncc(-c4ccc(S(C)=O)cc4)n3c2)o1 (stereo not shown),24
11,CN(C(=O)c1ccc(-c2cc(-c3c[nH]nc3-c3ccccn3)ccn2)cc1)C1CCOCC1 [GW810083],36
12,Fc1ccc(-c2ncn(CCCN3CCOCC3)c2-c2ccccn2)cc1 [SB-211742],27
13,COc1cc2c(cc1OCCN1CCN(C)CC1)ncc1c3ccc(C#N)cc3[nH]c21,8
14,O=C(c1ccc(-c2cc(-c3c[nH]nc3-c3ccccn3)ccn2)cc1)N1CCOCC1 [GW812171],30
15,CC(=O)Nc1ccc(COc2ccc(Nc3ccnc4cc(-c5ccccn5)ccc34)cc2)cc1.Cl [GW440148],0
16,O=C(NOCC1CC1)c1ccc(F)c(F)c1Nc1ccc(I)cc1Cl,0
17,COc1ccc(Nc2nccc(N3CCC(NC(=O)Nc4cc(C)ccc4C)C3)n2)cc1 (stereo not shown) [GSK1379741],0
18,Cc1ccc(C(=O)NCC(N)=O)cc1-n1c(C)cc(OCc2ccc(F)cc2F)c(Br)c1=O,3

row,Compound,%Inh [%]
1,Cl.Nc1ncnc2occ(-c3ccc(NC(=O)Nc4cc(C(F)(F)F)ccc4F)cc3)c12 [SB-707548],98.3
2,Nc1nc(-c2ccc3c(N)n[nH]c3c2)cc(N2CCCC2)n1 [GSK2227430],3
3,CN(C1=C(c2ccccc2)C(=O)NC1=O)c1ccccc1 [SB-334860],4
4,CN1c2ccc(CNc3ccc(F)cc3)cc2-c2c(cnn2C)S1(=O)=O,35
5,COc1ccc(S(=O)(=O)NC2CCN(c3cc(C)nc(Nc4cccc(C#N)c4)n3)CC2)cc1.O=C(O)C(F)(F)F [GSK1653539],9
6,O=c1cc(N2CCOCC2)nc2n(Cc3cccc(Cl)c3Cl)c(C3CC3)nn12 [GSK2358994],0
7,N#Cc1ccc(-c2cc(-c3c[nH]nc3-c3ccccn3)ccn2)cc1 [GW693028],1
8,O=C(Nc1cccc(-c2nn3ncccc3c2-c2ccnc(Nc3cccc(C(F)(F)F)c3)n2)c1)c1c(F)cccc1F [GSK299495],56
9,CCc1ccnc(/C=C/c2n[nH]c3cc(Sc4ccccc4C(=O)NC)ccc23)c1,13
10,Nc1nccc(-c2c(-c3ccc(F)cc3)ncn2C2CCN(CC(F)(F)F)CC2)n1 [SB-236560],76
11,Cc1cn2c(=O)cc(N3CCOCC3)nc2n1Cc1cccc(Cl)c1Cl [GSK2334006],14
12,COc1ccc(COc2cc(-n3cnc4ccccc43)sc2C(N)=O)cc1 [GSK1024304],0
13,Fc1ccc(-c2ncn(CCCN3CCOCC3)c2-c2cccnc2)cc1 [SB-211743],24
14,CN1c2ccc(NCc3ccc(F)cc3)cc2-c2c(cnn2C)S1(=O)=O,31
15,O=C(NCCNc1ccnc(Nc2ccc(F)cc2)n1)c1cc2ccccc2s1 [GSK1379874],1
16,Cc1cccc(-c2nc(Nc3ccc4ncsc4c3)c3ccccc3n2)n1 [GW867588],35
17,NCC(NC(=O)c1cc(-c2cn[nH]c2)c(-c2ccnc3[nH]ccc23)s1)c1ccccc1.O=C(O)C(F)(F)F.O=C(O)C(F)(F)F (stereo not shown) [GSK1325775],43
